Data taken from the supplement of paper PMC10849652.
The full data set covers some 7,900 targets. This sample favours those with a hit. About 0.6% of all pairs of compound and target were hits.

Key:
Assay in all cases: log2 fold change, soluble protein after heating vs DMSO (PISA); higher = thermal stabilisation; K562 cells, 10 uM, 30 min; active = over 0.2 and 3.5 SD of the protein, either way, in both replicates (recomputed)
[1] = compound: NC(=O)Nc1cc(-c2cccc(F)c2)sc1C(=O)N[C@H]1CCCNC1
Summary of the method: (§1)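 Soluble protein was defined as the supernatant after 21,000xg for 90 min. It came from K562 cells at 2×10^6 cells/mL given 10 μM compound for 30 min, heated in aliquots for 3 min across 48°C-58°C, pooled, and extracted in PBS with 0.5% NP-40 at 4°C, and was quantified by TMTpro 16plex LC-MS/MS with equalised channel sums. Thermal stability against control samples, from duplicates, is reported as log2 fold change.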

[2] = compound: NC(=O)c1cnc(N[C@@H]2CCCC[C@@H]2N)nc1Nc1cccc(-n2nccn2)c1
Summary of the method: as §1

[3] = compound: NC1(c2ccc(-c3nc4ccn5c(=O)[nH]nc5c4cc3-c3ccccc3)cc2)CCC1
Summary of the method: as §1

[4] = compound: NCC(=O)Nc1ccc(-n2nc(C(F)(F)F)cc2-c2ccc3c(ccc4ccccc43)c2)cc1
Summary of the method: as §1

[5] = compound: Nc1ccccc1NC(=O)c1ccc(CNC(=O)OCc2cccnc2)cc1 [entinostat]
Summary of the method: as §1

[6] = compound: O=C(CCCCCCC(=O)Nc1ccccc1)NO [vorinostat]
Summary of the method: as §1

[7] = compound: O=C(CCCCCCNC(=O)c1cnc(N(c2ccccc2)c2ccccc2Cl)nc1)NO [citarinostat]
Summary of the method: as §1

[8] = compound: O=C(O)c1ccc2c(c1)nc(Nc1cccc(Cl)c1)c1ccncc12 [silmitasertib]
Summary of the method: as §1

[9] = compound: O=C1NC(=O)C(c2cnc3ccccn23)=C1c1cn2c3c(cc(F)cc13)CN(C(=O)N1CCCCC1)CC2
Summary of the method: as §1

[10] = compound: c1cc(OCCN2CCCCC2)cc(-c2n[nH]c3ccc(-c4nnc[nH]4)cc23)c1
Summary of the method: as §1

Measured: log2 fold change

GCDH (UniProt Q92947)
inactive: [1] 0.015 | [2] 0.031 | [3] 0.052 | [4] 0.006 | [5] -0.002 | [6] 0.103 | [7] 0.025 | [8] -0.05 | [9] -0.019 | [10] 0.009

GDI1 (UniProt P31150)
Sequence of UniProt P31150 (P31150 whole entry, looked up): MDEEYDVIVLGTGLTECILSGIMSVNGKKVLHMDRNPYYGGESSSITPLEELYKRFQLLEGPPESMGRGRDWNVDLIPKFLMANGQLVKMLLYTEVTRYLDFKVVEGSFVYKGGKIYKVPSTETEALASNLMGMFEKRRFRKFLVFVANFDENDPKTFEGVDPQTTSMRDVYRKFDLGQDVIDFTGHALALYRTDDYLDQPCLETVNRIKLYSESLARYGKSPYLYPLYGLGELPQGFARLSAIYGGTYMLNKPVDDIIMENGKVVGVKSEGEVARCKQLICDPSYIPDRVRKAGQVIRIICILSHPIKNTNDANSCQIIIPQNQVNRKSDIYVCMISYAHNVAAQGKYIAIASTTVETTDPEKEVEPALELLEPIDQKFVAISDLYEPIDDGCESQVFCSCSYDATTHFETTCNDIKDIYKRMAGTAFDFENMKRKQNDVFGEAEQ
inactive: [1] -0.018 | [2] -0.066 | [3] -0.051 | [4] -0.04 | [5] -0.016 | [6] 0.022 | [7] 0.014 | [8] -0.012 | [9] -0.037 | [10] -0.04

GBF1 (UniProt Q92538)
inactive: [1] -0.026 | [2] -0.012 | [3] -0.122 | [4] -0.058 | [5] 0.053 | [6] 0.144 | [7] 0.124 | [8] -0.018 | [9] -0.001 | [10] -0.023

GTF3C5 isoform 3 (UniProt Q9Y5Q8)
inactive: [1] -0.028 | [2] 0.211 | [3] -0.054 | [4] -0.051 | [5] 0.046 | [6] 0.072 | [7] -0.074 | [8] -0.034 | [9] 0.042 | [10] 0.013

FERMT3 (UniProt Q86UX7)
inactive: [1] -0.055 | [2] -0.107 | [3] -0.106 | [4] -0.065 | [5] 0.032 | [6] 0.026 | [7] 0.067 | [8] -0.001 | [9] -0.048 | [10] -0.02

HNRNPH2 (UniProt P55795)
inactive: [1] -0.073 | [2] -0.03 | [3] -0.124 | [4] -0.077 | [5] 0.016 | [6] 0.114 | [7] 0.06 | [8] 0.031 | [9] -0.007 | [10] -0.086

GAK (UniProt O14976)
Sequence of UniProt O14976 (O14976 whole entry, looked up): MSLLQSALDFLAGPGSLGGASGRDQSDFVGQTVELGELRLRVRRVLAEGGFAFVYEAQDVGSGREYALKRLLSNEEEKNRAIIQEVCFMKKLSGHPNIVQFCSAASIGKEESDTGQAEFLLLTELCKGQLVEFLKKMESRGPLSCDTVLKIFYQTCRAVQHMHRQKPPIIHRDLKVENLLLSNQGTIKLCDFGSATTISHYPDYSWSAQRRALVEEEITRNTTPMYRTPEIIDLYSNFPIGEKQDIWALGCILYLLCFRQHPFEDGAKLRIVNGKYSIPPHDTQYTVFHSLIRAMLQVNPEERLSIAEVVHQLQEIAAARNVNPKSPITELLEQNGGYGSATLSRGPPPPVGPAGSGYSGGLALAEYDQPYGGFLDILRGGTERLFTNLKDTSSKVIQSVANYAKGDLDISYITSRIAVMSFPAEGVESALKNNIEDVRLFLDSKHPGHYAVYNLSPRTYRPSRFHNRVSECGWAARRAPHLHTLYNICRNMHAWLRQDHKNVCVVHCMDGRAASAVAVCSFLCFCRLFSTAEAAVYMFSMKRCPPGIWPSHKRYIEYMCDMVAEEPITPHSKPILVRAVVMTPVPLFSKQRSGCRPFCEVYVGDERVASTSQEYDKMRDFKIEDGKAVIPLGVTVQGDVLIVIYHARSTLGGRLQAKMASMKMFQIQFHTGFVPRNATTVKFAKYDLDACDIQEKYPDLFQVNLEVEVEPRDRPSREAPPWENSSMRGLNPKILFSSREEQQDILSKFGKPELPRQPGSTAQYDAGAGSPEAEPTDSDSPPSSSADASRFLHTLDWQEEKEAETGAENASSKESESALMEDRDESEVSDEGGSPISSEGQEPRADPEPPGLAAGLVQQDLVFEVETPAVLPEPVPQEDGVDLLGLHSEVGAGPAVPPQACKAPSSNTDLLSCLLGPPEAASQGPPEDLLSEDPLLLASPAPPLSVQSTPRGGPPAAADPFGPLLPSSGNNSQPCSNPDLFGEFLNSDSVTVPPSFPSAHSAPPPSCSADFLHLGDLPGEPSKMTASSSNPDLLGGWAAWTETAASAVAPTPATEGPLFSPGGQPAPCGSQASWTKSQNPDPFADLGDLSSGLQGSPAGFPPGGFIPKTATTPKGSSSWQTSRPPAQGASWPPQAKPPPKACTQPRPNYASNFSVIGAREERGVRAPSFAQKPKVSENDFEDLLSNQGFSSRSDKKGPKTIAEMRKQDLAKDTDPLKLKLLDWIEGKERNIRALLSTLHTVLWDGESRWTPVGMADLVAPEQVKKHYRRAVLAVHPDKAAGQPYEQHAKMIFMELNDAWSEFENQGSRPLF
inactive: [1] 1.52 | [2] 0.465 | [3] 0.145 | [4] 1.4 | [5] -0.072 | [6] -0.01 | [7] -0.244 | [8] 0.607 | [9] 0.236 | [10] 0.687

GID4 (UniProt Q8IVV7)
Sequence of UniProt Q8IVV7 (Q8IVV7 whole entry, looked up): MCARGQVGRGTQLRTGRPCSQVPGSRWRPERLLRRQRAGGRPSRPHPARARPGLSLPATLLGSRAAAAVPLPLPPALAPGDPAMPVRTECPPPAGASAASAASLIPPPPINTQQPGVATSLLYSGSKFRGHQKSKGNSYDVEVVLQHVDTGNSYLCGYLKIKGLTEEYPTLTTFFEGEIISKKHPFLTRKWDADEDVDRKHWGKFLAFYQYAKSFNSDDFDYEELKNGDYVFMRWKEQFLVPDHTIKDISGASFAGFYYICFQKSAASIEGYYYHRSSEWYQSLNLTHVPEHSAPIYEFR
active: [5] 0.289
inactive: [1] -0.165 | [2] -0.03 | [3] -0.032 | [4] -0.146 | [6] -0.074 | [7] 0.006 | [8] 0.118 | [9] -0.017 | [10] -0.052

FKBP7 (UniProt Q9Y680)
Sequence of UniProt Q9Y680 (Q9Y680 whole entry, looked up): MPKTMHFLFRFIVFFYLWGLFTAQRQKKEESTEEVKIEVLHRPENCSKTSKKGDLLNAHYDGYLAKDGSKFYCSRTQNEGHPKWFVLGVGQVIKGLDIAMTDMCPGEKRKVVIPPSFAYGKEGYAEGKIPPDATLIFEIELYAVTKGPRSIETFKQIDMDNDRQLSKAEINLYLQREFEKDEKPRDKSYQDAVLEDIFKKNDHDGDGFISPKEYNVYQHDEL
inactive: [1] -0.034 | [2] -0.017 | [3] 0.005 | [4] -0.037 | [5] -0.029 | [6] -0.017 | [7] -0.02 | [8] 0.079 | [9] 0.008 | [10] -0.097

GSK3A (UniProt P49840)
inactive: [1] -0.02 | [2] 0.014 | [3] -0.054 | [4] 0.051 | [5] -0.03 | [6] -0.053 | [7] 0.015 | [8] -0.004 | [10] 0.193
active: [9] 0.454

GLB1 (UniProt P16278)
inactive: [1] 0.02 | [2] 0.002 | [3] -0.097 | [4] -0.043 | [5] 0.01 | [6] -0.065 | [7] 0.005 | [8] 0.021 | [9] -0.003 | [10] -0.044

GCSH (UniProt P23434)
inactive: [1] 0.027 | [2] 0.037 | [3] 0.073 | [4] 0.027 | [5] -0.049 | [6] 0.057 | [7] 0.022 | [8] 0.193 | [9] -0.144 | [10] -0.04

HEXB (UniProt P07686)
Sequence of UniProt P07686 (P07686 whole entry, looked up): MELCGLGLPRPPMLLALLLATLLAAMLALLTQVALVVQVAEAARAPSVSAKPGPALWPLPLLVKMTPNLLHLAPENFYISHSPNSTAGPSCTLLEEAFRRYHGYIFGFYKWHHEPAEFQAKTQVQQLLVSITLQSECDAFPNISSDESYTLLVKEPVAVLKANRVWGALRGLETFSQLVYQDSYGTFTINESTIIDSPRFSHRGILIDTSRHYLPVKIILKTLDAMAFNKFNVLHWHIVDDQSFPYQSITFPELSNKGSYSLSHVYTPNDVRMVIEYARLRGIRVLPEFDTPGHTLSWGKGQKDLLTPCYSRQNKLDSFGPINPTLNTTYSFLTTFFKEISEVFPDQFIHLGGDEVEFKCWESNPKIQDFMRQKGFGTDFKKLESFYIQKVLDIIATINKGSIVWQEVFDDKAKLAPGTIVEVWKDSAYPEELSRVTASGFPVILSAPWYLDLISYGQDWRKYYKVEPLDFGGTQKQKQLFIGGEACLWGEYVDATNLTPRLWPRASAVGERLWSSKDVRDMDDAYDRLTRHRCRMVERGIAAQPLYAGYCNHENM
inactive: [1] 0.003 | [2] -0.051 | [3] -0.145 | [4] -0.034 | [5] 0.004 | [6] -0.042 | [7] 0.033 | [8] 0.007 | [9] -0.034 | [10] -0.003

GOLPH3 (UniProt Q9H4A6)
inactive: [1] 0.041 | [2] -0.082 | [3] 0.009 | [4] 0 | [5] 0.022 | [6] 0.014 | [7] 0.071 | [8] -0.013 | [9] 0 | [10] -0.043

FHOD1 (UniProt Q9Y613)
inactive: [1] -0.075 | [2] -0.042 | [3] 0.179 | [4] 0.051 | [5] -0.103 | [6] 0.034 | [7] -0.073 | [8] 0.177 | [9] 0.23 | [10] -0.085

GTF2E2 (UniProt P29084)
Sequence of UniProt P29084 (P29084 whole entry, looked up): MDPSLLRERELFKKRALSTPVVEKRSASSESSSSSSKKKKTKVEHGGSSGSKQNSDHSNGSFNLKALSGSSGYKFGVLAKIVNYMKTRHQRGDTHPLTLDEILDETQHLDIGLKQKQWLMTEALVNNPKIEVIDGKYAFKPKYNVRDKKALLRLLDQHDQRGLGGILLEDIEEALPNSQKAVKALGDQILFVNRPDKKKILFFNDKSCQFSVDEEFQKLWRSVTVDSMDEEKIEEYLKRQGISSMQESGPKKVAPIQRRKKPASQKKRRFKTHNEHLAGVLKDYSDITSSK
inactive: [1] -0.097 | [2] -0.052 | [3] -0.048 | [4] -0.048 | [5] 0.025 | [6] 0.093 | [7] 0.093 | [8] 0.085 | [9] 0.054 | [10] -0.067

HDHD2 (UniProt Q9H0R4)
inactive: [1] 0.091 | [2] -0.016 | [3] -0.023 | [4] 0.048 | [5] -0.01 | [6] -0.018 | [7] 0.033 | [8] -0.007 | [9] 0.131 | [10] -0.012

GSR (UniProt P00390)
Sequence of UniProt P00390 (P00390 whole entry, looked up): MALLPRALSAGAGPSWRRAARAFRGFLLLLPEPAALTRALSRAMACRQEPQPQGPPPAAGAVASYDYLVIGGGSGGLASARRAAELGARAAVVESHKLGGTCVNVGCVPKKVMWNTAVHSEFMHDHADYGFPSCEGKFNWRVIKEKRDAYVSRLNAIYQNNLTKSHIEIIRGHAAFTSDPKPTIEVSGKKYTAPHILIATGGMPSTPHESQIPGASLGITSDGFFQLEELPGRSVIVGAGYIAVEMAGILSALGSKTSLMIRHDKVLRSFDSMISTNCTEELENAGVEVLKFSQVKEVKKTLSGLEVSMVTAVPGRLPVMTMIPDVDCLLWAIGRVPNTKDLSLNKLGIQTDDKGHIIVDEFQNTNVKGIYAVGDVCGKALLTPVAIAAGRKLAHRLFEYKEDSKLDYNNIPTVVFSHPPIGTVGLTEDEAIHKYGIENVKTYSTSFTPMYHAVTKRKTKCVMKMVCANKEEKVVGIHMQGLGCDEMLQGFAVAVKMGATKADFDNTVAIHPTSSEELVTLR
inactive: [1] 0.008 | [2] -0.046 | [3] 0 | [4] -0.03 | [5] -0.011 | [6] 0.019 | [7] 0.028 | [8] -0.027 | [9] -0.023 | [10] 0.018

GUSB (UniProt P08236)
inactive: [1] -0.044 | [2] 0.029 | [3] 0.047 | [4] 0.067 | [5] -0.066 | [6] 0.049 | [7] 0.148 | [8] -0.011 | [9] 0.057 | [10] -0.059

GDPD1 (UniProt Q8N9F7)
inactive: [1] -0.024 | [2] 0.144 | [3] 0.067 | [4] 0.003 | [5] -0.011 | [6] -0.141 | [7] 0.051 | [8] -0.039 | [9] 0.096 | [10] -0.038

GTF2E1 (UniProt P29083)
inactive: [1] -0.038 | [2] -0.118 | [3] -0.122 | [4] -0.198 | [5] 0.054 | [6] 0.095 | [7] 0.073 | [8] 0.06 | [9] -0.134 | [10] -0.124

FDPS (UniProt P14324)
inactive: [1] 0.009 | [2] -0.136 | [3] -0.48 | [4] -0.14 | [5] 0.001 | [6] 0.215 | [7] 0.142 | [8] -0.108 | [9] -0.026 | [10] -0.069

GTF2B (UniProt Q00403)
inactive: [1] -0.009 | [2] -0.08 | [3] -0.172 | [4] -0.056 | [5] 0.047 | [6] 0.211 | [7] 0.037 | [8] 0.005 | [9] -0.156 | [10] 0.022

FKBP4 (UniProt Q02790)
inactive: [1] 0.005 | [2] -0.071 | [3] -0.114 | [4] -0.053 | [5] 0.039 | [6] 0.035 | [7] 0.072 | [8] 0.01 | [9] -0.02 | [10] -0.029

IFNGR1 (UniProt P15260)
inactive: [1] -0.116 | [2] -0.068 | [3] 0.27 | [4] 0.051 | [5] -0.123 | [6] 0.058 | [7] 0.014 | [8] 0.055 | [9] -0.118 | [10] -0.086

GNAS (UniProt Q5JWF2)
Sequence of UniProt Q5JWF2 (Q5JWF2 whole entry, looked up): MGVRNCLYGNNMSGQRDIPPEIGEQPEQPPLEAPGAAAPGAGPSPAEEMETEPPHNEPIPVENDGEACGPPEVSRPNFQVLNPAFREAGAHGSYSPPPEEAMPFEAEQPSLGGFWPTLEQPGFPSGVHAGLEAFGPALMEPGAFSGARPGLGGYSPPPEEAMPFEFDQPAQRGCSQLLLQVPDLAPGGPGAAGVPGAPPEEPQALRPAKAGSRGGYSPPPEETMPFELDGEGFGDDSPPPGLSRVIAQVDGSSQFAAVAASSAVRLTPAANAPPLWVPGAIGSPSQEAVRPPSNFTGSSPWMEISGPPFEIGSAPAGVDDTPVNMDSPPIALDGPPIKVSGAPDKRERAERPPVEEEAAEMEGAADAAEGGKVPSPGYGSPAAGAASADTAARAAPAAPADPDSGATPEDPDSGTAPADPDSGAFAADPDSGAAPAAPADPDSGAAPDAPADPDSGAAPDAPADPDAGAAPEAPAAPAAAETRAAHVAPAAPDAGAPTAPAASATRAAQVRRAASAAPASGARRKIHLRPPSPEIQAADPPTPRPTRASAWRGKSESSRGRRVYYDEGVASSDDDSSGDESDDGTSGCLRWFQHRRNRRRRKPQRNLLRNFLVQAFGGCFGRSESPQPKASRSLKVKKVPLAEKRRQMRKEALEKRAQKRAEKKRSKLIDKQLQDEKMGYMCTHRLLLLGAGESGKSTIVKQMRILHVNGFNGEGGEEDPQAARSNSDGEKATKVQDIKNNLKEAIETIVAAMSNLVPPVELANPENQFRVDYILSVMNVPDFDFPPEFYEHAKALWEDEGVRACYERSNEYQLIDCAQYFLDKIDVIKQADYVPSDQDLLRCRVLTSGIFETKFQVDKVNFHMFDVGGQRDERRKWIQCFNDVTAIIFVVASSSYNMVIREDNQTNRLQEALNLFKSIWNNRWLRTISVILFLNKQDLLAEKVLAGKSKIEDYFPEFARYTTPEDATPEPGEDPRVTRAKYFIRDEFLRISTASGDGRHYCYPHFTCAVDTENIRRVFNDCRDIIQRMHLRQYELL
inactive: [1] -0.133 | [2] -0.009 | [3] 0.002 | [4] -0.004 | [5] -0.058 | [6] -0.022 | [7] -0.043 | [8] -0.018 | [9] -0.007 | [10] -0.045

HEXA (UniProt P06865)
inactive: [1] -0.025 | [2] -0.06 | [3] -0.156 | [4] 0.006 | [5] -0.028 | [6] -0.02 | [7] 0.056 | [8] -0.013 | [9] -0.037 | [10] -0.022

HPCAL1 (UniProt P37235)
inactive: [1] 0.033 | [2] -0.014 | [3] -0.152 | [4] -0.032 | [5] 0.006 | [6] -0.018 | [7] 0.032 | [8] 0.028 | [9] -0.03 | [10] -0.032

FBL (UniProt P22087)
Sequence of UniProt P22087 (P22087 whole entry, looked up): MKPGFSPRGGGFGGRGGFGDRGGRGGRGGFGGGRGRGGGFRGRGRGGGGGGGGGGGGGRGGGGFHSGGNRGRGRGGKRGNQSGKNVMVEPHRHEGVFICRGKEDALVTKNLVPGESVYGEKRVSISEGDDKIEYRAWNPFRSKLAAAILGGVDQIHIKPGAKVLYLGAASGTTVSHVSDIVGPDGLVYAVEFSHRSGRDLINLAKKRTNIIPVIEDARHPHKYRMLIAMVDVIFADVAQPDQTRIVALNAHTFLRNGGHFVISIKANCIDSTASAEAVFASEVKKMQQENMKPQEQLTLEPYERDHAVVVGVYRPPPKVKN
inactive: [1] 0.095 | [2] 0.165 | [3] 0.455 | [4] 0.067 | [5] -0.109 | [6] 0.005 | [7] -0.109 | [8] 0.232 | [9] 0.13 | [10] -0.237

FBXO7 (UniProt Q9Y3I1)
inactive: [1] 0.061 | [2] -0.052 | [3] -0.077 | [4] -0.044 | [5] 0.038 | [6] 0.097 | [7] 0.013 | [8] 0.031 | [9] -0.026 | [10] -0.052
